# Measurements as given in ChEMBL document CHEMBL1157539, “Thousands of chemical starting points for antimalarial lead identification” (Nature, 2010).
# System: Plasmodium falciparum
# Experiment: GSK_TCMDC: Inhibition of Plasmodium falciparum 3D7 in whole red blood cells, using parasite LDH activity as an index of growth. Test compounds present at 2uM
# Type: functional
row,Compound,Inhibition [%]
1,CCN(CCO)Cc1ccc(-c2ccc(NS(=O)(=O)c3cccc4cccnc34)cc2)cc1.O=C(O)C(F)(F)F,92
2,O=C1Nc2ccccc2/C1=N/NC(=S)N1CCOCC1,95
3,O=C(/C=C/c1ccc2ccccc2c1)NCCCCCN1CCC(c2c[nH]c3ccccc23)CC1,90
4,Cl.N=C(N)c1cccc(OCCCOc2cccc(NC(=O)Nc3ccc([N+](=O)[O-])cc3)c2)c1,98
5,COc1ccc(NC(=O)c2ccc(-c3nc(-c4cccc(C(F)(F)F)c4)cs3)cc2)cc1N1CCN(C)CC1,98
6,Cc1cc(N[C@@H](Cc2ccccc2)C(=O)NC2CCCC2)nc(NCC2CCCCC2)n1.O=C(O)C(F)(F)F,100
7,Cc1ccccc1/N=C1\NC(=S)N(c2cccc(C(F)(F)F)c2)C12CCC(C(C)(C)C)CC2 (stereo not given),95
8,COc1ccc(Cl)cc1N1CCN(CCCNC(=O)c2ccc(-c3nc4cc(Cl)c(C)cc4[nH]3)s2)CC1,100
9,O=C(Nc1cccc(-c2ccc(-c3nc4cc(C(F)(F)F)ccc4[nH]3)cc2)c1)c1ccncc1,100
10,COc1cc2nc(N3CCC(CNC(=O)c4ccc(-c5ccccc5)cc4)CC3)nc(N)c2cc1OC,93
11,COc1ccc(-c2ccc(NC(=O)c3cccc(F)c3)cc2)cc1CN1CCCN(C)CC1.O=C(O)C(F)(F)F,100
12,CCOC(=O)c1cc2c(CCN3C(=O)c4ccccc4C3=O)cn(C)c2cc1-c1ccncc1,100
13,O=C(Nc1cccc(-c2ccc(-c3nc4cc(C(F)(F)F)ccc4[nH]3)s2)c1)c1ccncc1,99
14,CCc1ccccc1N1CCN(CCCCNC(=O)c2ccc(NC(=O)c3ccc(Cl)cc3)cc2)CC1,96
15,CCOc1cc(CC)ccc1C1CCN(CCCCNC(=O)c2ccc(NC(=O)c3ccc(Cl)cc3)cc2)CC1.Cl,100
16,Cc1ccc2[nH]c(-c3cc(-c4cccc(C#N)c4)cnc3N)nc2c1.O=C(O)C(F)(F)F,100
17,O=C(Nc1cccc(-c2cccc(-c3nc4cc(C(F)(F)F)ccc4[nH]3)c2)c1)Nc1ccc(F)c(F)c1F,99
18,CCOC(=O)NC1=NC(C)(C)N(OCc2cccc3c2ccc2ccccc23)C(NC(=O)OCC)=N1,98
19,CCN(CC)CCN(Cc1ccc(-c2ccc(C(F)(F)F)cc2)cc1)C(=O)Cn1c(CCc2cccc(F)c2F)nc(=O)c2cc(F)c(F)cc21.O=C(O)C(O)C(O)C(=O)O,100
20,COc1ccc(Nc2ncc3c(-c4ccc(NC(=O)c5cccc(C(F)(F)F)c5)cc4)c[nH]c3n2)cc1OC,89

row,Compound,Inhibition [%]
1,CCCCCCCCCc1c(C)[nH]c2ccccc2c1=O,97
2,Cc1ccc(C)c(Cn2c(N3CCC(C(=O)NCc4cccs4)CC3)nc3ccccc32)c1,89
3,CCN(CC)CCOc1ccc(N(Cc2ccc(C(C)(C)C)cc2)C(=O)c2ccc(Cc3ccccc3)cc2)cc1OC.Cl,99
4,CN(C)Cc1ccc(-c2ccc(NC(=O)c3ccc4c(=O)n(Cc5ccoc5)cnc4c3)cc2)cc1,80
5,Cc1ccc(Nc2nc(N/N=C/c3cc4c(cc3Br)OCO4)nc(Nc3ccc([N+](=O)[O-])cc3)n2)cc1C,100
6,Clc1ccc(-c2[nH]c3ccccc3c2CN2CCC(N3CCCCC3)CC2)cc1,93
7,CN1CCC(c2c[nH]c3ccc(NC(=O)Nc4ccc(-c5ccncc5)cc4Cl)cc23)CC1,100
8,O=C(NCCCCCN1CCC(c2c[nH]c3ccccc23)CC1)Nc1cccc(Br)c1,84
9,CCCCCCN1CCC(NCc2cccc3ccccc23)CC1.O=C(O)C(F)(F)F,95
10,Cc1nc(O)c2c(ccc3ccc(CNc4ccc(C(=O)N[C@@H](CCC(=O)O)C(=O)O)cc4)cc32)n1,89
11,COc1ccc(NC(=O)C2c3ccccc3C(=O)N(C3CCCC3)C2c2cccs2)c(OC)c1 (stereo not given),84
12,O=C(O)C(F)(F)F.O=[N+]([O-])c1cccc(CNCC2CCN(CC3CCCCC3)CC2)c1,90
13,Cc1cc(N[C@@H](CC(C)C)C(=O)NCCOc2ccccc2)nc(NCCc2ccc(F)cc2)n1.O=C(O)C(F)(F)F,95
14,COc1ccc(CN2CCCN(Cc3ccc(C(=O)Nc4ccc(Cl)cc4)cc3)CC2)cc1.O=C(O)C(F)(F)F,91
15,COc1cc(Nc2ccnc3cc(-c4nccs4)ccc23)ccc1OCCCc1nc2ccccc2[nH]1.Cl,100
16,O=C1SC(=Cc2ccc(O)c(O)c2)C(=O)N1c1ccccc1,91
17,Clc1cc2c(Nc3ccc(Oc4ccccc4)cc3)ccnc2cc1-c1ccc(CNCCN2CCOCC2)o1,100
18,CCOc1cc(C2C(C(=O)OC(C)C)=C(C)NC3=C2C(=O)CC(c2ccc(Cl)cc2)C3)ccc1OC(C)=O (stereo not given),90
19,Cc1nc(NC(=N)N)nc2cc3c(cc12)CCC3.Cl,90
20,COc1ccc(NC(=O)/C=C/c2ccc(-c3ccc(-c4noc(C)n4)cc3)cc2)cc1OCCN(C)C.O=C(O)C(=O)O,81
